FBW7 act: activators of human E3 ligase FBW7 | 650,000 tested, 0.13% active | Q969H0 | normalized activity (activation), % at 26.1 µM | AlphaScreen FBW7–phospho-cyclin E peptide binding, activator screen | AID 1259310; in the data active = normalized activity above about 1.9%;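 also: purified mutant Fbw7 with reduced substrate affinity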
MITF inh: blocks human microphthalmia-associated transcription factor; AlphaScreen MITF homodimerization, bead proximity signal; inhibition, % at 2.6 µM; 650,000 tested, 0.91% active; AID 1259374; in the data active = inhibition above about 50%;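 also: 0% = vehicle wells with protein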
GPR151 activ: activates the human receptor GPR151 | activation, % at 11.2 µM | PathHunter beta-arrestin GPR151 cells, luminescence | AID 1508602 | Q8TDV0 | 650,000 tested, 1% active; in the data active = activation above about 4.9%;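 also: 0% = median of compound wells and 100% = cells with positive control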
Target sequence (Q8TDV0 whole entry, looked up): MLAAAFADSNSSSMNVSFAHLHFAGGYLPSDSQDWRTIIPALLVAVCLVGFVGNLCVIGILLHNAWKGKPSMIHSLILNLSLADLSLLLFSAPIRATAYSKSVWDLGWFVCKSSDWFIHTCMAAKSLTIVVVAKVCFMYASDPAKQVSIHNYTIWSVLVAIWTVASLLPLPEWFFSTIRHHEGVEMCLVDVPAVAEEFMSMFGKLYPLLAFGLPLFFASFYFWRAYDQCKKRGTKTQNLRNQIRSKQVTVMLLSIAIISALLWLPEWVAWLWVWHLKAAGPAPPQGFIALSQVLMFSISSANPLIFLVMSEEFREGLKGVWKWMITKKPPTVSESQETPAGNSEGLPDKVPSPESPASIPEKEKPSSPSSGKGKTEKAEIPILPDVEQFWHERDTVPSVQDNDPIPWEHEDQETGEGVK
TEAD-YAP block: TEAD-YAP interaction inhibition; HEK-TIYL cells, TEAD-Gal4/YAP UAS-luciferase luminescence; inhibition, % at 9.12 µM; 640,000 tested, 1.4% active; AID 1259422; in the data active = inhibition above about 32%;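 also: 0% = median of test compound wells and 100% = reference inhibitor wells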
An asterisk follows results filed as active. Rows were chosen to be rich in hits. Some 3.5% of all compounds tested hit in one or more screens of this group.

How did O=C(COC(=O)c1ccc(F)cc1Cl)NC1CCCC1 do in these assays?
FBW7 act: 0.2; MITF inh: 7.6; GPR151 activ: 1.5; TEAD-YAP block: 3.3

Results for O=C(NC1CCCC1)c1cc(-c2cccc(O)c2)on1 ?
FBW7 act: -0.1; MITF inh: -4.4; GPR151 activ: -0.2; TEAD-YAP block: 70.2*

What do the screens show for `COC(=O)CSC1=C(C#N)C(c2cccc(Cl)c2)CC(=O)N1` (configuration not stated)?
FBW7 act: 0.0; MITF inh: -3.3; GPR151 activ: -0.4; TEAD-YAP block: 57.3*

How did COc1cc(Nc2nccn3c(-c4ccc(F)cc4)cnc23)cc(OC)c1OC do in these assays?
FBW7 act: 0.0; MITF inh: 2.7; GPR151 activ: -0.3; TEAD-YAP block: 50.7*

How did CC(Sc1nnc(C(F)(F)F)n1N)C(=O)NC(c1ccccc1)c1ccccc1 (configuration not stated) do in these assays?
FBW7 act: -0.1; MITF inh: -2.5; GPR151 activ: -1.5; TEAD-YAP block: 33.2*

What do the screens show for `Fc1ccc(-c2cc(C(F)(F)F)nc(NCc3cccnc3)n2)cc1`?
FBW7 act: 0.0; MITF inh: 14.1; GPR151 activ: -0.2; TEAD-YAP block: 40.0*

Results for O=C(OCC(=O)c1c[nH]c2ccccc12)c1cnc(Cl)c(Cl)c1 ?
FBW7 act: 0.2; MITF inh: 8.8; GPR151 activ: 1.2; TEAD-YAP block: 19.0

How did CCCOc1ccc(/C=N/NC(=O)c2n[nH]c(=O)c3ccccc23)cc1OC do in these assays?
FBW7 act: 0.1; MITF inh: 2.4; GPR151 activ: -1.8; TEAD-YAP block: -6.2

Results for COc1ccccc1C(=O)NNC(=O)c1cccc(O)c1 ?
FBW7 act: 0.0; MITF inh: 0.3; GPR151 activ: -2.5; TEAD-YAP block: 79.2*

Results for O=Cc1ccc(-c2ccc(NC3CC3)nc2)cc1 ?
FBW7 act: -0.2; MITF inh: 5.1; GPR151 activ: -3.4; TEAD-YAP block: 34.2*

Results for O=C(CSc1nc(-c2ccco2)cc(C(F)(F)F)n1)N1CCCC1 ?
FBW7 act: 1.5; MITF inh: 12.3; GPR151 activ: -0.2; TEAD-YAP block: 0.5

Results for O=C(CN1C(=O)c2cccc([N+](=O)[O-])c2C1=O)OCc1ccc(C(=O)c2ccccc2)cc1 ?
FBW7 act: 0.5; MITF inh: 4.3; GPR151 activ: 4.1; TEAD-YAP block: -3.7

What do the screens show for `COc1ccc(C2=NC(c3cccc(Cl)c3)NC(c3ccccc3O)C2)cc1` (configuration not stated)?
FBW7 act: 0.0; MITF inh: -2.9; GPR151 activ: -0.7; TEAD-YAP block: -66.0

Results for CCN(CC)C(=O)C12CC3CC(C1)C(=O)C(C3)C2 ?
FBW7 act: 0.3; MITF inh: 3.0; GPR151 activ: 0.1; TEAD-YAP block: 1.6

What do the screens show for `O=C(COc1ccccc1F)Nc1cc(-c2ccccc2)nn1CCO`?
FBW7 act: -0.1; MITF inh: -3.3; GPR151 activ: 0.3; TEAD-YAP block: -9.9

How did O=C1NN(c2ccccc2)C(=O)/C1=C/c1ccc([N+](=O)[O-])o1 do in these assays?
FBW7 act: -0.4; MITF inh: 78.6*; GPR151 activ: -0.6; TEAD-YAP block: 6.8

How did NC(=O)c1ccccc1Nc1ncnc2c1nc1n2CCCCC1 do in these assays?
FBW7 act: -0.2; MITF inh: -11.3; GPR151 activ: 1.0; TEAD-YAP block: 47.7*

What do the screens show for `O=S(=O)(c1ccccc1)N(CC(O)CN(C1CCCCC1)C1CCCCC1)c1ccccc1` (configuration not stated)?
FBW7 act: -0.2; MITF inh: 2.8; GPR151 activ: 0.7; TEAD-YAP block: -5.2

What do the screens show for `COc1ccccc1NC(=O)CN(c1ccccc1OC)S(C)(=O)=O`?
FBW7 act: 0.0; MITF inh: -0.1; GPR151 activ: -0.9; TEAD-YAP block: 5.2

How did CC1=C(C(=O)Nc2c(F)cccc2F)C(c2ccc(N(C)C)cc2)C2=C(CC(C)(C)CC2=O)N1 (configuration not stated) do in these assays?
FBW7 act: 0.0; MITF inh: 2.4; GPR151 activ: 1.6; TEAD-YAP block: 10.6

What do the screens show for `Cc1ccccc1C1=N/C(=C/c2ccc(OS(C)(=O)=O)cc2)C(=O)O1`?
FBW7 act: -0.4; MITF inh: -4.6; GPR151 activ: 2.9; TEAD-YAP block: -0.6

Results for N#CC1=C2SCC(O)(c3ccco3)N2C(=O)CC1c1ccc(F)cc1 (configuration not stated) ?
FBW7 act: 0.0; MITF inh: 3.3; GPR151 activ: -1.5; TEAD-YAP block: 42.8*

What do the screens show for `Cc1ccc(-c2nc3scc(CCNC(=O)C(=O)Nc4ccc(Cl)cc4)n3n2)cc1`?
FBW7 act: 0.3; MITF inh: 11.2; GPR151 activ: 1.2; TEAD-YAP block: 0.8

What do the screens show for `CCN(CC)c1ccc(CNC(CC(=O)O)c2cccs2)cc1` (configuration not stated)?
FBW7 act: 0.0; MITF inh: -0.8; GPR151 activ: -1.6; TEAD-YAP block: 1.2

Results for O=C(CN1/C(=C(\O)c2ccccc2)C(=O)c2ccccc2S1(=O)=O)c1ccc([N+](=O)[O-])cc1 ?
FBW7 act: -0.3; MITF inh: -15.6; GPR151 activ: -0.7; TEAD-YAP block: -4.1

What do the screens show for `COc1ccc(CCNc2ncnc3sccc23)cc1`?
FBW7 act: -0.1; MITF inh: -11.0; GPR151 activ: 1.9; TEAD-YAP block: 48.8*

What do the screens show for `COc1cc(/C=C2/C(=O)NN(c3cccc(C)c3)C2=O)cc([N+](=O)[O-])c1O`?
FBW7 act: 0.0; MITF inh: 3.4; GPR151 activ: -0.9; TEAD-YAP block: 2.8

Results for COc1ccc(C(=O)N2c3ccc(F)cc3CCC2C)cc1[N+](=O)[O-] (configuration not stated) ?
FBW7 act: 0.0; MITF inh: 9.5; GPR151 activ: -0.8; TEAD-YAP block: 0.7

Results for OC1CCCN(c2ncn(-c3ccc(Nc4nccc(-c5cccc(N6CCOCC6)c5)n4)cc3)n2)C1 (configuration not stated) ?
FBW7 act: 1.4; MITF inh: -10.3; GPR151 activ: 0.0; TEAD-YAP block: 82.5*

How did CCc1cccc(C)c1NC(=O)C(C)N(c1ccccc1)S(C)(=O)=O (configuration not stated) do in these assays?
FBW7 act: -0.1; MITF inh: -7.1; GPR151 activ: 1.7; TEAD-YAP block: 0.0

What do the screens show for `C=CCc1ccccc1OCC(O)Cn1c(C)nc2ccccc21` (configuration not stated)?
FBW7 act: -0.1; MITF inh: 3.2; GPR151 activ: 3.9; TEAD-YAP block: 39.7*

What do the screens show for `COc1ccc(-c2nc(NCCO)c3ncn(-c4ccccc4)c3n2)cn1`?
FBW7 act: 0.0; MITF inh: 7.1; GPR151 activ: -0.6; TEAD-YAP block: 72.8*

Results for O=C(N/N=C/c1ccc(O)c(O)c1O)c1ccccn1 ?
FBW7 act: -1.2; MITF inh: 108.3*; GPR151 activ: -2.9; TEAD-YAP block: -42.1

How did Cc1ccc(N=c2c([N+](=O)[O-])nn(-c3cccc(C)c3)n2O)cc1 do in these assays?
FBW7 act: -0.8; MITF inh: 22.1; GPR151 activ: 0.6; TEAD-YAP block: 2.8

Results for COc1ccc(OCc2nnc(SCC(N)=O)n2Cc2ccccc2)cc1 ?
FBW7 act: 0.0; MITF inh: 2.1; GPR151 activ: -0.5; TEAD-YAP block: -4.1
